Compound activity (PubChem)
In the library only some 4.5% were active in any assay of this set; here they are far more common.
hgDAF-12 ag: activates the H. glycines DAF-12 receptor ligand-binding domain. AID 687014. activation, % at 6.8 µM. 370,000 tested, 1.8% active. HEK293 GAL4-hgDAF12 UAS-luciferase reporter, agonist luminescence; normalized to butyrate control;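 active = activation above a cutoff set at the mean of all screened compounds plus 3 SD, cut at about 10% in these data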;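 note: 0% = DMSO wells and 100% = sodium butyrate wells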
FXN GAA850 act: increases GAA850 frataxin promoter reporter activity. HEK293 lucGAA850 FXN promoter luciferase reporter, 24 h; percent of 10 µM SAHA response. activation, % at 6 µM. 360,000 tested, 0.56% active;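 active = activation above the average of all compounds screened plus 3 SD, cutoff fixed separately per campaign, cut at about 7.5% in these data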;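 note: 0% = DMSO wells and 100% = 10 µM SAHA wells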
DAX1 inh-1: inhibits human nuclear receptor DAX1. P51843. HEK293 Gal4-DAX1 luciferase reporter, luminescence. inhibition, % at 6.75 µM. 340,000 tested, 0.99% active. AID 504766;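 active = inhibition above the mean over all tested compounds plus 3 SD, cut at about 4.2% in these data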;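 note: 0% = DAX1-transfected cells with DMSO and 100% = empty-vector control cells with DMSO; inhibition shows as a rise in luminescence from relieved DAX1 repression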
Target sequence (P51843 207-470 limits assumed): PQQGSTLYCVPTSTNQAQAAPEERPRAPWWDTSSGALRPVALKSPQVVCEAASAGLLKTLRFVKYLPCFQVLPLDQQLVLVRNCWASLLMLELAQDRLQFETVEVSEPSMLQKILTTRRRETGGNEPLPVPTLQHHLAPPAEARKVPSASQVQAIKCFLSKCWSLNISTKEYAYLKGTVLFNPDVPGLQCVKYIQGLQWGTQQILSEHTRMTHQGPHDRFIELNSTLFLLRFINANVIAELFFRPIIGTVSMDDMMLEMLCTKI
ssDAF-12 act: activators of S. stercoralis DAF-12 nuclear receptor. HEK293 ssDAF-12/GRIP1 lit1-tk-luc reporter, luminescence; % of 3 µM dafachronic acid response. activation, % at 6.8 µM. 370,000 tested, 1% active. AID 652126;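 active = activation above the mean over all tested compounds plus 3 SD, cut at about 0.9% in these data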;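 note: 0% = DMSO-only wells and 100% = 3 µM delta7-dafachronic acid wells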
hcDAF12 agonist: activators of H. contortus DAF-12 nuclear receptor; HEK293 hcDAF-12 lit1-tk-luc reporter, luminescence; 0% DMSO, 100% Δ7-dafachronic acid; activation, % at 6.8 µM; 370,000 tested, 1.4% active; AID 652067;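 active = activation above the mean of all tested compounds plus 3 SD, cut at about 5.5% in these data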;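 note: 100% = response to 3 µM Δ7-dafachronic acid high control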
DAX1 inh-2: blocks DAX1 repression of SF-1 activated StAR promoter. HEK293T StAR-luciferase reporter, SF-1/DAX-1 repression relief. inhibition, % at 6.8 µM. 370,000 tested, 1.1% active. AID 652010;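 active = inhibition above the mean over all tested compounds plus 3 SD, cut at about 3.6% in these data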;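 note: 0% = DAX-1 cells with DMSO and 100% = cells lacking DAX-1 with DMSO; higher inhibition means more luminescence from relief of DAX-1 repression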
GAA30 counter: counter-screen for GAA850 frataxin promoter activators: GAA30 promoter activation; shares compounds with FXN GAA850 act; HEK293 lucGAA30 FXN promoter luciferase, 24 h; DMSO = 0%, 5 µM ipriflavone = 100%; AID 588350; 1,900 tested, 66% active; activation, % at 6 µM;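 active = mean activation above the mean of solvent-only control wells plus 3 SD, cut at about 22% in these data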;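 note: counterscreen of GAA850 promoter hits where activity marks nonselective or luminescence artifacts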
GAA850 confirm: confirmation of GAA850 frataxin (FXN) promoter activators | 1,900 tested, 86% active | shares compounds with FXN GAA850 act | activation, % at 6 µM | AID 588351 | HEK293 lucGAA850 FXN promoter luciferase reporter, 24 h; 100% = activation by SAHA;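 active = mean activation above a set limit taken from the primary screen, cut at about 8% in these data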;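 note: 0% = DMSO wells and 100% = 10 µM SAHA wells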
Active calls of the source: *.

What do the screens show for `O=C(N/N=C/c1ccccn1)c1cc(-c2ccccc2)nc2ccccc12`?
hgDAF-12 ag: 2; FXN GAA850 act: 7.7*; ssDAF-12 act: -2; hcDAF12 agonist: -1; DAX1 inh-2: -1; GAA30 counter: -118; GAA850 confirm: -37

How did CC(C)C(=O)OCCCN1C(=O)CCC12CCC(c1ccccc1)CC2 (stereo unspecified) do in these assays?
hgDAF-12 ag: -2; ssDAF-12 act: -1; hcDAF12 agonist: 2; DAX1 inh-2: 0

What do the screens show for `CCc1cccc(C)c1NC(=O)CN1C(=O)c2ccccc2S1(=O)=O`?
hgDAF-12 ag: 1; FXN GAA850 act: 18*; DAX1 inh-1: 2; ssDAF-12 act: -1; hcDAF12 agonist: 0; DAX1 inh-2: 0; GAA30 counter: 12; GAA850 confirm: 7

Results for CCC(CC)C(C(=O)NCc1ccccc1)N1CCN(C(=O)C2CCCO2)CC1 (stereo unspecified) ?
hgDAF-12 ag: 0; ssDAF-12 act: 0; hcDAF12 agonist: 0; DAX1 inh-2: 1

How did O=C(NCC1CCCCC1)c1cc(S(=O)(=O)N2CCOCC2)ccc1F do in these assays?
hgDAF-12 ag: -1; FXN GAA850 act: 0; DAX1 inh-1: 0; ssDAF-12 act: -1; hcDAF12 agonist: 0; DAX1 inh-2: 0

Results for O=[N+]([O-])c1ccccc1N/N=C/c1cccc(O)c1O ?
hgDAF-12 ag: 0; FXN GAA850 act: 12*; DAX1 inh-1: 1; ssDAF-12 act: -2; hcDAF12 agonist: 1; DAX1 inh-2: 0; GAA30 counter: 40*; GAA850 confirm: 26*

What do the screens show for `O=C(NCC1CCCO1)c1ccccc1` (stereo unspecified)?
hgDAF-12 ag: 1; FXN GAA850 act: -2; DAX1 inh-1: 3; ssDAF-12 act: -1; hcDAF12 agonist: 0; DAX1 inh-2: 0

What do the screens show for `O=S(=O)(Cc1cc(-c2ccccc2)no1)c1ccccc1`?
hgDAF-12 ag: 10; FXN GAA850 act: 4; DAX1 inh-1: -1; ssDAF-12 act: -1; hcDAF12 agonist: 0; DAX1 inh-2: 3

How did Cc1ccc(CN2CCN(CCC(C)C)C(CCO)C2)s1 (stereo unspecified) do in these assays?
hgDAF-12 ag: 0; FXN GAA850 act: 1; DAX1 inh-1: -1; ssDAF-12 act: -1; hcDAF12 agonist: 0; DAX1 inh-2: 0

Results for COc1cccc(/C=C2\SC(=S)N(CCC(=O)NC3C=CS(=O)(=O)C3)C2=O)c1 (stereo unspecified) ?
hgDAF-12 ag: 1; FXN GAA850 act: 10*; DAX1 inh-1: 0; ssDAF-12 act: -1; hcDAF12 agonist: 0; DAX1 inh-2: 1; GAA30 counter: 30*; GAA850 confirm: 14*

How did Fc1ccc(-c2csc3ncnc(Nc4ccc(N5CCOCC5)cc4)c23)cc1 do in these assays?
hgDAF-12 ag: -2; FXN GAA850 act: 12*; DAX1 inh-1: 0; ssDAF-12 act: -2; hcDAF12 agonist: -3; DAX1 inh-2: -1; GAA30 counter: 5; GAA850 confirm: 11*

How did Cc1ccc(N2C(=O)N3[C@H](c4ccc(F)cc4)[C@@H]4C(=O)N(C5CCCCC5)C(=O)[C@@H]4[C@]3(Cc3ccccc3)C2=O)cc1 do in these assays?
hgDAF-12 ag: -1; FXN GAA850 act: 12*; DAX1 inh-1: 1; ssDAF-12 act: -1; hcDAF12 agonist: 0; DAX1 inh-2: 0; GAA30 counter: 31*; GAA850 confirm: 11*

What do the screens show for `O=C(NCc1ccccc1)[C@@H]1CCCN1C(=O)[C@H]1CCCN1C(=O)c1ccc(F)cc1`?
hgDAF-12 ag: 3; ssDAF-12 act: -1; hcDAF12 agonist: 0; DAX1 inh-2: -1

Results for Cc1ccc(NC(=O)c2cc(-c3ccco3)on2)cc1 ?
hgDAF-12 ag: 3; FXN GAA850 act: 2; DAX1 inh-1: 0; ssDAF-12 act: -2; hcDAF12 agonist: 1; DAX1 inh-2: 0

How did CCN(C[C@H]1[C@@H](c2ccc(C3=CCCC3)cc2)[C@H](CO)N1C(=O)c1cccnc1)S(=O)(=O)c1ccccc1[N+](=O)[O-] do in these assays?
hgDAF-12 ag: 0; ssDAF-12 act: -1; hcDAF12 agonist: -2; DAX1 inh-2: 0

Results for CCN(C(=O)COC(=O)c1ccc(Sc2ncn[nH]2)c([N+](=O)[O-])c1)c1ccccc1C ?
hgDAF-12 ag: -1; ssDAF-12 act: 0; hcDAF12 agonist: 0; DAX1 inh-2: 0

How did O=C(CSc1ncn[nH]1)Nc1c(F)cc(F)cc1Br do in these assays?
hgDAF-12 ag: 3; FXN GAA850 act: 14*; DAX1 inh-1: 0; ssDAF-12 act: -1; hcDAF12 agonist: -1; DAX1 inh-2: -1; GAA30 counter: 4; GAA850 confirm: 0

Results for Nc1[nH]c(C(=O)c2ccc(Cl)cc2)c(-c2ccc(Br)cc2)c1C(=O)NCc1ccc(Cl)cc1Cl ?
hgDAF-12 ag: 1; ssDAF-12 act: -1; hcDAF12 agonist: -2; DAX1 inh-2: 1

What do the screens show for `COc1cccc(C(=O)/C=C/Nc2cc(C)ccc2O)c1`?
hgDAF-12 ag: -1; FXN GAA850 act: 11*; DAX1 inh-1: 1; ssDAF-12 act: -1; hcDAF12 agonist: -1; DAX1 inh-2: 0; GAA30 counter: 47*; GAA850 confirm: 33*

Results for CCOC1OC2C(CO)OC(n3cnc4c(N)ncnc43)C2O1 (stereo unspecified) ?
hgDAF-12 ag: 2; FXN GAA850 act: 11*; DAX1 inh-1: 1; ssDAF-12 act: -2; hcDAF12 agonist: -1; DAX1 inh-2: -1; GAA30 counter: 28*; GAA850 confirm: 9.2*

What do the screens show for `COc1cccc(N2CCN(C3C4CC5CC(C4)CC3C5)CC2)c1` (stereo unspecified)?
hgDAF-12 ag: 7; FXN GAA850 act: -1; DAX1 inh-1: 2; ssDAF-12 act: -1; hcDAF12 agonist: 1; DAX1 inh-2: 0

What do the screens show for `Cc1ccnc(SCc2nc3ccccc3s2)n1`?
hgDAF-12 ag: 9; FXN GAA850 act: 8.3*; DAX1 inh-1: 3; ssDAF-12 act: 0; hcDAF12 agonist: 5.8*; DAX1 inh-2: 2; GAA30 counter: 104*; GAA850 confirm: 31*
